Bioassay records (PubChem)
CYP2C9 activ = increases human cytochrome P450 2C9 activity. 96,000 tested, 1.4% active. P11712. activation factor at 5 µM. AID 1024. recombinant CYP2C9, luciferin-H conversion, luminescence; stronger effect = higher value; factor 1 = untreated enzyme, 0 = blocked;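 active = activation factor of 2 or more for CYP2C9 at a 5 µM dose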
Target sequence (P11712 whole entry, looked up): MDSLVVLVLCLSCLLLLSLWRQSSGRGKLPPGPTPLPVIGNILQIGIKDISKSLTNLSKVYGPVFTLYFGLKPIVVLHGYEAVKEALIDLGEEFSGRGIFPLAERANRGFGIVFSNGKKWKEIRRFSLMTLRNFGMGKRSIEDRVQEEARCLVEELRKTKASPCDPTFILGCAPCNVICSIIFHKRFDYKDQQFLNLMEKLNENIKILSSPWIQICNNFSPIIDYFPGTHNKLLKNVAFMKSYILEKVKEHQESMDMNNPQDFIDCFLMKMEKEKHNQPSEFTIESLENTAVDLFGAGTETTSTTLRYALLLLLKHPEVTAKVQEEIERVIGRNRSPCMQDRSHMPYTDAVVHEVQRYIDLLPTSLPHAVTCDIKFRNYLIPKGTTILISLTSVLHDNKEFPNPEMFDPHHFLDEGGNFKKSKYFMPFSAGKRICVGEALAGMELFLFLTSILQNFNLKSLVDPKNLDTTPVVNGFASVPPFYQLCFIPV
CYP2C9 inh = human CYP2C9 inhibition; P11712; CYP2C9 Supersomes, luciferin-H conversion, luminescence; inhibition, % at 5 µM; 96,000 tested, 20% active;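 active = blocking of liver enzyme CYP2C9 beyond about 50% at 5 µM, limit read from the data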
CYP2C19 activ = cytochrome P450 2C19 (human) activation; 96,000 tested, under 10 active; recombinant CYP2C19, luciferin-H EGE luminescence; stronger effect = higher value; 0 = fully inhibited enzyme, 1 = untreated enzyme; activation factor at 5 µM;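 active = activation factor of at least 2 at 5 µM in the primary screen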
CYP2C19 inh = human CYP2C19 inhibition | P33261 | inhibition, % at 5 µM | CYP2C19 Supersomes, luciferin-H EGE luminescence, 30 min | 96,000 tested, 21% active | AID 778;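 active = CYP2C19 inhibition above a set limit at 5 µM in the primary screen, cut at about 50% in these data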
Measles CPE = protection of cells from measles virus; AID 841; 140,000 tested, 1.5% active; protection (pct of control), % at 4 µM; Measles virus-infected cells, CPE protection, absorbance; in the data active = protection mostly above about 24%, no sharp cut-off; inactive = mostly below about 26%
Of the large screens only hits and unclear results are named; the others gave an inactive call. Only some compounds are listed: those with a hit (about 22% of all), similar ones and a draw of the others.

Cc1nn(C(=O)c2cccs2)c(C)c1CN1C(=O)c2ccccc2C1=O	none
CN1C(=S)SC(C)(C)C1(C)NO (centres undefined)	none
COc1ccc(C(=O)Nc2ccccc2-c2nnn(CC(=O)NCc3ccco3)n2)cc1	CYP2C9 inh 75
N#Cc1c(-c2ccccc2Cl)cc(C2CC2)nc1N	CYP2C19 inh 74
COC(=O)c1cc(NS(=O)(=O)c2ccc(N3CCCCC3)c([N+](=O)[O-])c2)cc(C(=O)OC)c1	none
O=C(c1ccco1)N1CCN(c2ncnc3c(-c4ccccc4)nsc23)CC1	none
CNC(=O)CSc1nc(N)c2c3c(sc2n1)CCC3	none
COc1ccc(C2C3=C(CC(c4ccco4)CC3=O)Nc3ccccc3N2C(C)=O)cc1 (centres undefined)	CYP2C9 inh 81
O=C(NCc1ccco1)c1ccc(Cl)c(S(=O)(=O)N2CCc3ccccc32)c1	none (no result: CYP2C9 activ, CYP2C9 inh, CYP2C19 activ, CYP2C19 inh)
CC(=O)N1CCCc2cc(S(=O)(=O)Nc3ccc(C)cc3C)ccc21	none (no result: CYP2C9 activ, CYP2C9 inh, CYP2C19 activ, CYP2C19 inh)
O=C(c1ccccc1)N1CCN(C2c3cccc4cccc(c34)C2NS(=O)(=O)c2ccccc2)CC1 (centres undefined)	CYP2C9 inh 75, CYP2C19 inh 52
Cn1c(C(=O)N2CCC(C(=O)N3CCN(Cc4ccc5c(c4)OCO5)CC3)CC2)cc2sccc21	CYP2C19 inh 50.7
Cc1[nH]n(-c2ccccc2)c(=O)c1S(=O)(=O)c1ccccc1	CYP2C19 inh 88
CCOc1ccccc1-n1c(SCC(=O)NC2CCCC2)nnc1-c1ccoc1C	CYP2C9 inh 74.4, CYP2C19 inh 67.7
O=C(CS(=O)(=O)c1c[nH]c2ccccc12)N1CCCCC1	CYP2C19 inh 64
C=CCNC(=O)C1CCN(c2nc(C)cc(-c3ccccc3)n2)CC1	CYP2C9 inh 77, CYP2C19 inh 82
COC(=O)c1cc2oc(C)cc2n1CC(=O)Nc1ccc(C)c(C)c1	none
COc1ccc(N(C(=O)COc2ccccc2OC)S(=O)(=O)c2ccc(C)cc2)cc1	CYP2C9 inh 52
COC(=O)c1ccc(CSc2ccc3nnc(-c4ccccn4)n3n2)o1	none
Cc1cccc(OCC(=O)N/N=C/c2cn[nH]c2-c2ccc(Cl)c(Cl)c2)c1	CYP2C9 inh 57
COc1cc(NC2c3ccccc3C(=O)N2Cc2ccc3c(c2)OCO3)cc(OC)c1OC (centres undefined)	CYP2C9 inh 64, CYP2C19 inh 98
CCN1C(=O)c2c(C)nc3ccccc3c2C1=O	CYP2C19 inh 58
Cc1cc(C)nc(N(C#N)Cc2ccc(Br)cc2)n1	CYP2C19 inh 68
O=c1c2ccccc2nc(SCc2nnc(-c3ccccc3)o2)n1-c1ccc(F)cc1F	CYP2C9 inh 99, CYP2C19 inh 77
CCOc1ccc(C2Sc3ccccc3NC3=C2C(=O)OC3)cc1 (centres undefined)	CYP2C9 inh 56, CYP2C19 inh 68
CSc1ccccc1NS(=O)(=O)c1ccccc1	CYP2C9 activ 4.6, CYP2C19 inh 87.3
Cc1cccc(C(=O)N2CCCCCC2)c1	CYP2C19 inh 52
CC(C)(C)c1ccc(S(=O)(=O)N2CCSC2)cc1	none (no result: CYP2C9 activ, CYP2C9 inh, CYP2C19 activ, CYP2C19 inh)
COc1ccccc1OCCNC(=O)c1ccc(S(=O)(=O)N(C)C)cc1	none
O=C(Nc1nc(-c2ccc3c(c2)OCCO3)cs1)c1ccc(S(=O)(=O)N2CCCCC2)cc1	none
O=C(Cc1c(C(=O)O)[nH]c2ccc(Cl)cc12)Nc1ccc2c(c1)OCCO2	none
CN(C)c1ccc(/C=C/c2nc3ccccc3s2)cc1	none
O=C(Nc1ccc(Cc2ccncc2)cc1)c1ccc(Br)o1	CYP2C9 inh 96.8, CYP2C19 inh 86.7
O=C(COC(=O)c1cc(-c2ccccc2)nc2ccccc12)Nc1ccc2c(c1)OCO2	none (no result: CYP2C9 activ, CYP2C9 inh, CYP2C19 activ, CYP2C19 inh)
Oc1ccc(-c2nccc(-c3cccs3)n2)cc1	CYP2C9 inh 67.5
CCN(CC)C(=S)Nc1ccc([N+](=O)[O-])cc1	none (no result: CYP2C9 activ, CYP2C9 inh, CYP2C19 activ, CYP2C19 inh)
CC1(C)CCCN(C(=O)c2coc(=O)c(Br)c2)C1	none
COc1ccc(-n2ccc(-c3nn(-c4cccc(C(F)(F)F)c4)ccc3=O)n2)cc1	CYP2C9 inh 83.0, CYP2C19 inh 82.0
C=CCn1c(SCC(=O)NCc2cccs2)nnc1C1CCCCC1	none
CCOC(=O)CNS(=O)(=O)c1cc(-c2n[nH]c(=O)c3ccccc23)ccc1C	CYP2C9 inh 65, CYP2C19 inh 50
COc1ccc(C(=O)NN/C(C)=C/C(=O)C(F)(F)C(F)(F)C(F)(F)F)cc1	none (no result: CYP2C9 activ, CYP2C9 inh, CYP2C19 activ, CYP2C19 inh)
O=C(CCSCc1ccccc1Cl)N1CCN(c2cccc(Cl)c2)CC1	CYP2C9 inh 63
COc1cccc(NC(=S)N(CCCN2CCOCC2)Cc2cn(C)c3ccccc23)c1	none (no result: CYP2C9 activ, CYP2C9 inh, CYP2C19 activ, CYP2C19 inh)
Cc1ccc(-c2nc(SCC(=O)Nc3cc(S(=O)(=O)N4CCCCC4)ccc3Cl)n[nH]2)cc1	none (no result: CYP2C9 activ, CYP2C9 inh, CYP2C19 activ, CYP2C19 inh)
O=C(Nc1cccc2cccnc12)c1cccnc1	CYP2C9 activ 2.1
C=CCOc1nc2c(c(=O)n(C)c(=O)n2C)n1Cc1c(Cl)cccc1Cl	CYP2C19 inh 62
COc1cccc(-c2cc(C(=O)N3C(C)CCCC3C)no2)c1 (centres undefined)	none
COc1ccccc1N1C(=O)CC(N2CCc3ccccc32)C1=O (centres undefined)	CYP2C19 inh 90.8
COc1ccc(CNc2ccccc2SC)cc1OC	CYP2C19 inh 83
CC1=CCC2C(=O)N(c3ccccc3OC(=O)c3ccccc3F)C(=O)C2C1 (centres undefined)	none (no result: CYP2C9 activ, CYP2C9 inh, CYP2C19 activ, CYP2C19 inh)
CCOC(=O)NC(=O)CSc1nc2ccc(OCC)cc2[nH]1	none
COc1ccc(N2CCN(C(=O)CCCn3c(=S)[nH]c4cc5c(cc4c3=O)OCO5)CC2)cc1	CYP2C9 inh 74.0
COc1ccc(-c2nnn(CC(=O)N(C3CCCC3)C(C)C(=O)NC3CCCC3)n2)cc1OC (centres undefined)	CYP2C9 inh 59, CYP2C19 inh 81
CNC(=S)N/N=C(\C)c1ccc(-n2ccnc2)cc1	CYP2C9 inh 100, CYP2C19 inh 99
CN(C)c1ccnc(Oc2ccccc2)c1C#N	none
O=C(COC(=O)c1ccncc1)Nc1cccc(Cl)c1	CYP2C9 inh 87.4, CYP2C19 inh 77.5
O=C(CN1CCCCC1)Nc1cccc(Oc2ccccc2)c1	CYP2C9 inh 90, CYP2C19 inh 77
Cc1[nH]c2ccccc2c1/C=C(\C#N)C(=O)NCc1ccccc1	none (no result: CYP2C9 activ, CYP2C9 inh, CYP2C19 activ, CYP2C19 inh)
O=C(COC(=O)c1cccnc1)c1ccc(Cl)c(Cl)c1	CYP2C19 inh 77
CCOC(=O)c1c(NC(=O)Cn2nnc(-c3ccc(Cl)cc3)n2)sc(CC)c1C	CYP2C9 inh 74
